High-throughput results as filed in PubChem.
KDM5B inh – inhibitors of human KDM5B histone demethylase; Q9UGL1; KDM5B demethylase, FDH-coupled NADH fluorescence (FDH is formaldehyde dehydrogenase); Potency, µM (highest dose often 57.7 µM), usual class: inhibitors; 220,000 tested, 2.6% active; active means well fitted inhibition curve with a large enough effect; inconclusive means small, poorly fitted or top-dose-only effect; inactive means no such curve, though single readings can be large or run the other way; further: nearly all actives have a fitted effect of over 70% in size
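Compound dilutions met 200 nM (final) KDM5BΔAP for 10 min at room temperature before substrate addition. The substrate mix held 12.5 µM H3K4me3 with cofactors 25 µM α-ketoglutarate and 50 µM Fe²⁺. NADH signal gain over 30 min defined activity.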
IP6K1 inh – inhibitors of human IP6K1; IP6K1 kinase, ADP-Glo luminescence, 2 h; hits give low values; activity change, % (series mostly up to about 58 µM); 140,000 tested, 0.81% active; in the data active means activity change below about -25%
Target sequence (Q92551 whole entry, looked up): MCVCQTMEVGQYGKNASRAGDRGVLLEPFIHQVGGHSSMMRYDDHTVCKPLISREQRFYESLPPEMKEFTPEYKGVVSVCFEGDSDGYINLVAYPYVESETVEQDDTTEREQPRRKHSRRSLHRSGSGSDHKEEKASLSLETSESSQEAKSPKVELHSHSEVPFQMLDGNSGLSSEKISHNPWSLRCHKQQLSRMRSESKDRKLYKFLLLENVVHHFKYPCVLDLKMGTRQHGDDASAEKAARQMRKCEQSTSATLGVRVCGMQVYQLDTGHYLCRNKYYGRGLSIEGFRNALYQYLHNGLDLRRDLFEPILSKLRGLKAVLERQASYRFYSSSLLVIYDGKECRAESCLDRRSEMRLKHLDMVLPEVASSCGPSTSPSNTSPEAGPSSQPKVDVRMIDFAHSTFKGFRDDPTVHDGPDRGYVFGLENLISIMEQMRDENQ
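ADP-Glo luminescence measures ADP made by human IP6K1 during a 2 h RT reaction with ATP/IP6 (mix at 1.3 mM/130 uM); top library doses 57.5 and 19.1 uM final.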
Of the large screens only hits and unclear results are named; the others gave an inactive call. An excerpt weighted towards active compounds, which were near 2.8% of everything screened.

COc1cc(C)c(NC(=O)Cn2cnc3c2c(=O)n(C)c(=O)n3C)cc1OC	none (no result: IP6K1 inh)
CCC1=C(C(=O)OC)C(c2cccc(C)c2)N2C(CC(=O)N3CCCCC3C)=CSC2=N1 (centres undefined)	KDM5B inh inconclusive
COc1ccccc1-c1cc(C(=O)NCc2cccnc2)nc2c1cnn2C	KDM5B inh inconclusive
CN1[C@@H](CCC(=O)N2CCN(c3ccccn3)CC2)CNC(=O)[C@H]2NCC[C@H]21	KDM5B inh 35.5µM
CC1CCN(C(=O)CSc2nc(-c3ccc(C(C)C)cc3)no2)CC1	none
O=C(c1ccccc1)N1CCNc2cnc(Nc3cccc(F)c3)nc2C1	KDM5B inh inconclusive
Cc1cccc(NC(=O)COc2ncnc3ccc(Br)cc23)c1C	none (no result: IP6K1 inh)
CC(C)c1noc(-c2cccn3c(CNC(=O)c4ccc(F)c(F)c4)nnc23)n1	KDM5B inh 11µM
Cc1ccc(-c2cc(C(=O)N3CCC(Cc4nncn4C(C)C)CC3)c3ccccc3n2)cc1C	KDM5B inh 28µM
CCC1CN(CC(=O)Nc2cc(C)cc(C)c2)c2ccccc2S1 (centres undefined)	none (no result: IP6K1 inh)
CC(C)(C)CC(=O)Nc1nc2c(s1)C[C@@H]1[C@](C)(CO)[C@H](O)CC[C@@]1(C)[C@@H]2CC(=O)NCc1ccco1	none
O=C(/C=C/c1ccc(F)cc1)c1ccc(-c2ccccc2)cc1	none (no result: IP6K1 inh)
CCc1nc2c(c(-c3ccc(O)cc3)n1)CN(C(=O)Cc1ccc(F)cc1)CC2	none (no result: KDM5B inh)
COc1cccc(Nc2cc3c(cn2)NCCN(Cc2ccccc2)C3)c1	KDM5B inh 39.8µM
CC(C)c1noc(-c2cccn3c(CNC(=O)c4c(F)cccc4Cl)nnc23)n1	KDM5B inh 16µM
CCNc1ncnc2sc3c(c12)CCN(Cc1ccncc1)C3	KDM5B inh 25.1µM
Cc1ccc(-c2ccc3nnc(CNC(=O)c4c(F)cccc4F)n3n2)cc1	KDM5B inh 25.1µM
O=C(NCc1cccs1)c1nc(-c2ccccc2)c2ccccn12	KDM5B inh 11µM
Cn1ccnc1CNc1nccc(-c2cnn(-c3ccccc3F)c2)n1	KDM5B inh inconclusive
c1ccc([C@@H]2C[C@@H]3C[C@H](NC4CCCCCC4)C[C@@H]3CO2)cc1	none (no result: KDM5B inh)
Cc1ccc2cc(CCC(=O)NCCN3CCN(C)CC3)c(=O)[nH]c2c1	KDM5B inh inconclusive
COc1ccc(C2Cn3nnc(-c4nc(-c5ccccc5OC)no4)c3CO2)cc1 (centres undefined)	KDM5B inh 28.2µM
O=C(NCc1ccccn1)c1nc(-c2cccnc2)c2ccccn12	none
Cc1nn(-c2ccccc2)c2c1C(C(C)C)N(C1CCCN([S+](=O)([O-])c3ccccc3)C1)C2=O (centres undefined)	none (no result: KDM5B inh)
N#CCCCN1CCCC1Cc1ccccc1 (centres undefined)	none (no result: IP6K1 inh)
CCCCCNC(=O)Cc1csc2nc(C)c(-c3cc(C)n(-c4ccccc4F)n3)c(=O)n12	KDM5B inh inconclusive
N#Cc1cccc(CN2CC(N3CC(C(=O)NCc4ccccc4)CC3=O)C2)c1 (centres undefined)	none (no result: KDM5B inh)
OCC1(Cc2ccccc2Cl)CCN(Cc2cc3ccccc3o2)CC1	none
CNC(=O)CCNc1c(-c2cccc(F)c2)nc2cnccn12	KDM5B inh 28µM
Cc1nnc2ccc(N3CCC(NC(=O)c4ccc(Cl)cc4)C3)nn12 (centres undefined)	none (no result: KDM5B inh)
CC#CCn1cc2c3c(cccc31)[C@H](CC(C)C)N[C@H](C(=O)N1CCN(C)CC1)C2	KDM5B inh inconclusive
CCC(=O)N1CCc2c(sc3ncnc(N4CCN(C)CC4)c23)C1	KDM5B inh inconclusive
CN(C)[C@@H]1C[C@@H](CO)N(Cc2cc(=O)n3c4c(cccc24)CCC3)C1	KDM5B inh 22µM
COc1cccc(CN2CCNc3cc(Nc4cccnc4)ncc3C2)c1	none
CC(C)n1cc2cc(C(=O)NCc3cnccn3)sc2c1	KDM5B inh 15.8µM
Cc1ccc(C(=O)N2CCCC(C(=O)N3CCC(N4CCCC4=O)CC3)C2)cc1 (centres undefined)	none (no result: KDM5B inh)
Cn1c(-c2ccc(CN3CC[C@H]4CNC[C@H]43)o2)nc2ccccc21	KDM5B inh inconclusive
O=C(Nc1ccc(Cl)cc1)NC1CCN(c2nc3ncccc3o2)CC1	none
CCOc1ccc(CC(=O)N[C@@H]2CN(c3ccncn3)C[C@H]2CN(C)C)cc1	none
c1ccc(-c2noc(-c3ccn4c(CN5CCc6ccccc6C5)nnc4c3)n2)cc1	KDM5B inh 32µM
C#CCNC(=O)c1cc(C(C)(C)C)nc2c1cnn2C	none (no result: KDM5B inh)
COCCn1c(=O)c(C(=O)N2CCC(Cc3ccccc3)CC2)nc2cccnc21	none (no result: KDM5B inh)
O=C(c1ccc(Cl)nc1)N1CCC(C(=O)N2CCC(N3CCOCC3=O)CC2)CC1	none (no result: KDM5B inh)
Cc1ccc(-c2ccc3nnc(CNC(=O)c4cccn4C)n3n2)cc1C	none
N#C/C(=C\c1ccc(-c2cccc(C(F)(F)F)c2)o1)c1nc2ccccc2[nH]1	none (no result: IP6K1 inh)
O=C(NCc1nnc2c(-c3nc(C4CC4)no3)cccn12)c1ccc(F)cc1Cl	KDM5B inh 20µM
O=C(CCC1CCCN(S(=O)(=O)c2ccccc2)C1)NCC1CC1 (centres undefined)	KDM5B inh 20µM
CCC(C(=O)Nc1ccc(OC)c(Cl)c1)n1nc(-c2cc(C)ccc2C)ccc1=O (centres undefined)	none (no result: IP6K1 inh)
O=[S+]1([O-])NC2(CCCN(Cc3ccc(C(F)(F)F)cc3)C2)COc2ccccc21 (centres undefined)	KDM5B inh inconclusive
C[S+](=O)([O-])NCCNC(=O)c1ccc(-c2cccc(C(F)(F)F)c2)cc1	none (no result: KDM5B inh)
COc1ccc(-c2cc(C(=O)NCc3c(C)cc(C)[nH]c3=O)c3c(c2)N(C)CCO3)cc1	KDM5B inh 32µM
CCN1CC(c2ccccc2)CC2(CCN(C(=O)CCn3cccn3)CC2)C1 (centres undefined)	none
Cc1ccc(C)c(NC(=O)Cn2ccn3nc(-c4ccc(F)cc4)c(CO)c3c2=O)c1	KDM5B inh 18µM
COc1ccccc1NC(=O)c1c(C)oc2ccn(Cc3ccc(F)cc3)c(=O)c12	KDM5B inh 32µM
COc1cccc(-c2cc(C(=O)NCc3cccnc3)c3c(c2)N(C)CCO3)c1OC	KDM5B inh 35µM
COc1ccccc1-c1cc(C(=O)N2CCCC2)nc2c1cnn2C	KDM5B inh 79.4µM
CC(C)C[C@@H]1N[C@H](C(=O)O)Cc2cn(CC3CC3)c3cccc1c23	KDM5B inh 31.6µM
Cc1ccc(CNC(=O)c2c(C)sc3ccn(CC(C)C)c(=O)c23)o1	KDM5B inh 25µM
Cn1c(-c2ccc(CN3CCc4[nH]cnc4C3C(=O)O)o2)nc2ccccc21 (centres undefined)	KDM5B inh 28µM
O=C(Cc1cccnc1)N1CCc2c(nc3cc(-c4ccccc4)[nH]n3c2=O)C1	KDM5B inh 28.2µM
CCCCCNC(=O)Cc1csc2nc(C)c(-c3cc(C)n(-c4cc(F)ccc4C)n3)c(=O)n12	KDM5B inh 25µM
CN(C)C[C@@H]1CN(c2ccccn2)C[C@H]1NC(=O)Cc1ccsc1	KDM5B inh 28µM
CCc1[nH]c2ccc(CNC(=O)c3coc(CN4CCOCC4)c3)cc2c1C	KDM5B inh inconclusive
Cc1noc(C)c1CC(=O)N[C@@H]1CN(c2ccncn2)C[C@H]1CN(C)C	none
CC(C)c1nc2nccc(-c3cccs3)n2n1	KDM5B inh 25.1µM
O=C(CCNc1cnc2cnccn12)NCc1ccc(F)c(Cl)c1	KDM5B inh 25µM
CNC(=O)[C@H]1C[C@]2(CCCCN(CCO)C2=O)N(C(=O)Cc2ccc(F)cc2)[C@H]1c1ccco1	none (no result: KDM5B inh)
C=CCNC(=O)[C@@H]1Cc2cn(CC#CC)c3cccc(c23)[C@H](CC(C)C)N1	none
O=C(NC1CC1)c1ccc(-c2ccc(N3CCCCC3)nc2)cc1	KDM5B inh inconclusive
Cn1nc(C2CCCN2)c2c(C(=O)NC3CC3)cc(C3CC3)nc21 (centres undefined)	KDM5B inh inconclusive
COc1ccccc1-c1cccc(C(=O)N2CCN(C(=O)Cc3cccc(Cl)c3)CC2)c1	none (no result: KDM5B inh)
